# Laboratory results taken from PubChem BioAssay AID1159580 (chemical genetic matrix, 2015).
# Out of some 5,500 compounds screened, about 2,000 (36%) were called active. Inconclusive results (about 18%) are left out. This is one part of the list. A number with no mark means an inactive call. Rule as the data show it: active = normalized growth mostly below about 0.91 (no sharp cut-off); inconclusive = no clear call, values can overlap the other calls; inactive = mostly above about 0.92.
# Assay: chemical genetic growth profiling, strain panel (AID 1159580);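 also: tested at 20 µM; growth read once vehicle control cultures reached saturation at 30 °C; 1 = growth at the plate median or of vehicle wells; lower values mean less growth of the strain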
# Conditions: S. cerevisiae deletion strains, growth OD
smiles,measurement,setting,value
C=C(C)C1CC=C(CO)CC1 (centres undefined),normalized growth,"locus YAL021C, strain ccr4, active compounds read low",0.983
same,normalized growth,"locus YAL026C, strain drs2, active compounds read low",0.978
same,normalized growth,"locus YAL030W, strain snc1, active compounds read low",0.973
same,normalized growth,"locus YBL061C, strain skt5, active compounds read low",0.991
same,normalized growth,"locus YBR009C, strain hhf1, active compounds read low",0.994
same,normalized growth,"locus YBR023C, strain chs3, active compounds read low",0.981
same,normalized growth,"locus YBR171W, strain sec66, active compounds read low",0.95
same,normalized growth,"locus YBR231C, strain swc5, active compounds read low",0.975
same,normalized growth,"locus YBR279W, strain paf1, active compounds read low",0.983
same,normalized growth,"locus YCL011C, strain gbp2, active compounds read low",0.963
same,normalized growth,"locus YCL016C, strain dcc1, active compounds read low",0.983
same,normalized growth,"locus YCL061C, strain MRC1, active compounds read low",0.978
same,normalized growth,"locus YCL069W, strain vba3, active compounds read low",0.948
same,normalized growth,"locus YCR088W, strain abp1, active compounds read low",0.963
same,normalized growth,"locus YDL005C, strain med2, active compounds read low",0.961
same,normalized growth,"locus YDL040C, strain nat1, active compounds read low",0.959
same,normalized growth,"locus YDR001C, strain nth1, active compounds read low",0.963
same,normalized growth,"locus YDR069C, strain doa4, active compounds read low",0.978
same,normalized growth,"locus YDR137W, strain rgp1, active compounds read low",0.941
same,normalized growth,"locus YDR159W, strain sac3, active compounds read low",0.943
same,normalized growth,"locus YDR195W, strain ref2",0.809 (active)
same,normalized growth,"locus YDR297W, strain sur2, active compounds read low",0.975
same,normalized growth,"locus YDR334W, strain swr1, active compounds read low",0.938
same,normalized growth,"locus YDR335W, strain msn5, active compounds read low",0.965
same,normalized growth,"locus YDR392W, strain spt3, active compounds read low",0.844
same,normalized growth,"locus YEL003W, strain gim4, active compounds read low",0.976
same,normalized growth,"locus YEL037C, strain rad23, active compounds read low",0.955
same,normalized growth,"locus YEL061C, strain CIN8 (second series), active compounds read low",0.946
same,normalized growth,"locus YER015W, strain faa2, active compounds read low",0.976
same,normalized growth,"locus YER016W, strain bim1, active compounds read low",0.969
same,normalized growth,"locus YER111C, strain swi4, active compounds read low",0.963
same,normalized growth,"locus YER155C, strain BEM2 (second series), active compounds read low",0.793 (active)
same,normalized growth,"locus YFR010W, strain ubp6, active compounds read low",0.98
same,normalized growth,"locus YGL167C, strain pmr1, active compounds read low",0.96
same,normalized growth,"locus YGL173C, strain kem1, active compounds read low",0.955
same,normalized growth,"locus YGL227W, strain vid30, active compounds read low",0.965
same,normalized growth,"locus YGL240W, strain doc1, active compounds read low",0.954
same,normalized growth,"locus YGL253W, strain hxk2, active compounds read low",0.983
same,normalized growth,"locus YHR013C, strain ard1, active compounds read low",0.982
same,normalized growth,"locus YHR027C, strain rpn1, active compounds read low",0.976
same,normalized growth,"locus YHR030C, strain SLT2, active compounds read low",1.06
same,normalized growth,"locus YHR079C, strain IRE1, active compounds read low",1.05
same,normalized growth,"locus YHR142W, strain chs7, active compounds read low",0.995
same,normalized growth,"locus YJL092W, strain hpr5, active compounds read low",0.938
same,normalized growth,"locus YJL095W, strain BCK1 (second series), active compounds read low",0.97
same,normalized growth,"locus YJL095W, strain BCK1, active compounds read low",1.02
same,normalized growth,"locus YJL115W, strain asf1, active compounds read low",0.953
same,normalized growth,"locus YJL129C, strain trk1, active compounds read low",0.923
same,normalized growth,"locus YJL154C, strain vps35, active compounds read low",0.962
same,normalized growth,"locus YJL164C, strain tpk1, active compounds read low",0.987
same,normalized growth,"locus YJL166W, strain qcr8, active compounds read low",0.972
same,normalized growth,"locus YJL187C, strain SWE1, active compounds read low",0.968
same,normalized growth,"locus YJR066W, strain TOR1, active compounds read low",0.997
same,normalized growth,"locus YKL160W, strain elf1, active compounds read low",0.978
same,normalized growth,"locus YKR026C, strain gcn3, active compounds read low",0.972
same,normalized growth,"locus YKR091W, strain srl3, active compounds read low",0.953
same,normalized growth,"locus YLL001W, strain dnm1, active compounds read low",0.988
same,normalized growth,"locus YLL026W, active compounds read low",0.976
same,normalized growth,"locus YLL041C, strain sdh2, active compounds read low",0.971
same,normalized growth,"locus YLR027C, strain aat2, active compounds read low",0.993
same,normalized growth,"locus YLR113W, strain HOG1, active compounds read low",1.01
same,normalized growth,"locus YLR221C, strain rsa3, active compounds read low",1.01
same,normalized growth,"locus YLR258W, strain gsy2, active compounds read low",0.979
same,normalized growth,"locus YLR262C, strain YPT6 (second series), active compounds read low",0.954
same,normalized growth,"locus YLR320W, strain mms22, active compounds read low",0.983
same,normalized growth,"locus YLR342W, strain FKS1, active compounds read low",0.967
same,normalized growth,"locus YLR357W, strain rsc2, active compounds read low",0.92
same,normalized growth,"locus YLR370C, strain arc18, active compounds read low",0.938
same,normalized growth,"locus YLR384C, strain iki3, active compounds read low",0.958
same,normalized growth,"locus YML120C, strain ndi1, active compounds read low",0.974
same,normalized growth,"locus YMR058W, strain fet3, active compounds read low",0.968
same,normalized growth,"locus YMR125W, strain sto1, active compounds read low",0.931
same,normalized growth,"locus YMR129W, active compounds read low",0.955
same,normalized growth,"locus YMR205C, strain PFK2, active compounds read low",0.956
same,normalized growth,"locus YMR231W, strain pep5, active compounds read low",0.971
same,normalized growth,"locus YNL071W, strain lat1, active compounds read low",0.953
same,normalized growth,"locus YNL183C, strain NPR1, active compounds read low",0.947
same,normalized growth,"locus YNL209W, strain ssb2, active compounds read low",0.968
same,normalized growth,"locus YNL248C, strain rpa49, active compounds read low",0.932
same,normalized growth,"locus YNL322C, strain KRE1 (second series), active compounds read low",0.948
same,normalized growth,"locus YNR049C, strain mso1, active compounds read low",0.951
same,normalized growth,"locus YOR001W, strain rrp6, active compounds read low",0.969
same,normalized growth,"locus YOR070C, strain gyp1, active compounds read low",0.97
same,normalized growth,"locus YOR080W, strain dia2, active compounds read low",0.951
same,normalized growth,"locus YOR083W, strain WHI5, active compounds read low",0.994
same,normalized growth,"locus YOR106W, strain vam3, active compounds read low",0.989
same,normalized growth,"locus YOR231W, strain MKK1, active compounds read low",1.05
same,normalized growth,"locus YOR265W, strain rbl2, active compounds read low",0.968
same,normalized growth,"locus YOR270C, strain vph1, active compounds read low",0.949
same,normalized growth,"locus YOR290C, strain snf2, active compounds read low",0.96
same,normalized growth,"locus YPL051W, strain arl3, active compounds read low",0.99
same,normalized growth,"locus YPL078C, strain atp4, active compounds read low",0.979
same,normalized growth,"locus YPL106C, strain sse1, active compounds read low",0.945
same,normalized growth,"locus YPL240C, strain hsp82, active compounds read low",0.959
same,normalized growth,"locus YPL256C, strain CLN2, active compounds read low",1.04
C=C(C)C1CC=C(C(=O)O)CC1 (centres undefined),normalized growth,"locus YAL013W, strain DEP1, active compounds read low",1.01
same,normalized growth,"locus YAL040C, strain CLN3, active compounds read low",0.991
same,normalized growth,"locus YCL061C, strain MRC1 (second series), active compounds read low",1.01
same,normalized growth,"locus YDR150W, strain NUM1, active compounds read low",0.986
same,normalized growth,"locus YDR363W, strain ESC2, active compounds read low",0.961
same,normalized growth,"locus YER002W, strain NOP16, active compounds read low",1.02
same,normalized growth,"locus YGR229C, strain SMI1, active compounds read low",0.978
same,normalized growth,"locus YMR263W, strain SAP30, active compounds read low",0.997
same,normalized growth,"locus YMR307W, strain GAS1, active compounds read low",0.996
same,normalized growth,"locus YNL175C, strain NOP13, active compounds read low",1.01
same,normalized growth,"locus YNL197C, strain WHI3, active compounds read low",1
same,normalized growth,"locus YNL224C, strain SQS1, active compounds read low",1.01
same,normalized growth,"locus YOR083W, strain WHI5 (second series), active compounds read low",0.961
same,normalized growth,"locus YPL241C, strain CIN2, active compounds read low",1
